Screens: PubChem, several laboratories
S1P4 ag – human S1P4 receptor agonism; O95977; S1P4-expressing cell line, agonist reporter assay; activation, % at 4.98 µM; 220,000 tested, 0.35% active; in the data active = activation above about 11%;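 note: 0% = DMSO vehicle and 100% = reference agonist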
Target sequence (O95977 whole entry, looked up): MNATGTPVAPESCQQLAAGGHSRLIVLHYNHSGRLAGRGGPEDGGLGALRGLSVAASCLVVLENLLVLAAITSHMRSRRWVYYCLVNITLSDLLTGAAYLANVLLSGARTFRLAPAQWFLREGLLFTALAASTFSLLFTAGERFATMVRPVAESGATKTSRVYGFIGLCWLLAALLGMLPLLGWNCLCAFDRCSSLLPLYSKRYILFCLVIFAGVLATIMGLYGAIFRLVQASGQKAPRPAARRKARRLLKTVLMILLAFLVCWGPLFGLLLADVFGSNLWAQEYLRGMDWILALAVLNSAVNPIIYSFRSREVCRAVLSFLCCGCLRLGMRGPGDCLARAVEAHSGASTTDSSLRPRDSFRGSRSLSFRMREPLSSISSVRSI
KCC2 mod – KCC2 (human) Cl- transport modulation | Q9H2X9 | B-score of Tl+ flux slope (higher = more flux/activation; lower = inhibition) at 10 µM | KCC2 cells, thallium flux FluoZin-2 fluorescence | 190,000 tested, 2.2% active;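 active = thallium flux slope and its plate-corrected score both differing from the plate sample mean at a set confidence after two filtering rounds, in either direction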;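 note: slope of fluorescence scaled to starting intensity during 10 to 20 s after thallium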
S1P4 antag – human S1P4 receptor antagonism. O95977. S1P4-expressing cells, antagonist mode, reporter read-out. inhibition, % at 4.98 µM. 220,000 tested, 0.26% active; in the data active = inhibition above about 29%;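 note: 0% = wells stimulated with agonist and 100% = vehicle wells without agonist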
ROMK mod – modulates human ROMK potassium channel activity; B-score at 10 µM; 130,000 tested, 2% active; Tet-inducible ROMK, thallium flux fluorescence; actives lie on both sides; P48048;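 active = signal ratio slope over the read window, or its plate-corrected B-score, at least 3 SD from the plate mean, either direction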;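 note: B-score of the F/F0 ratio slope over 7 to 12 s after thallium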
S1P3 antag – S1P3 (human) receptor antagonism | CHO S1P3 NFAT-BLA reporter, FRET fluorescence, antagonist mode | 170,000 tested, 0.27% active | AID 485 | Q99500 | inhibition, % at 4.98 µM;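 active = inhibition above the plate cutoff, the mean inhibition of test wells on that plate plus 3 SD, cut at about 28% in these data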;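 note: cells challenged with S1P at its EC80 of 0.8 µM; blue over green emission ratio from cleaved BLA substrate after 4 h stimulation; 0% = S1P-stimulated wells and 100% = unstimulated DMSO-only wells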
RAM inhibit – blocks the yeast RAM network; S. cerevisiae dse1pr::URA3 reporter, 5-FOA growth OD615, 2 d; analog-sensitive cbk1-as2 kinase mutant strain; inhibition, % at 50 µM; 190,000 tested, 1.8% active;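 active = inhibition above a set limit, 3 SD over mean compound inhibition, cut at about 8.4% in these data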;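 note: 0% = DMSO-only wells with no growth and 100% = 10 µM 1-NA-PP1 full growth; inhibition rescues growth on 5-FOA so higher OD means more RAM inhibition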
S1P4 antag conf – confirmation of human S1P4 receptor antagonists | S1P4-expressing cell line, antagonist mode, reporter read-out | AID 1524 | shares compounds with S1P4 antag | inhibition, % at 4.98 µM | 520 tested, 71% active; in the data active = inhibition above about 30%
S1P1 antagonist – human S1P1 antagonism as S1P4 antagonist counter-screen; shares compounds with S1P4 antag; cell-based S1P1 antagonist counterscreen, inhibition; inhibition, % at 4.98 µM; 520 tested, 37% active; AID 1564; in the data active = inhibition above about 40%;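 note: receptor stimulated with S1P near its EC80; 0% = agonist stimulated wells and 100% = vehicle only wells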
Starred values were filed as active, the others as inactive; · = no result given. Rows were chosen to be rich in hits. Some 5.1% of all compounds tested hit in one or more screens of this group.

SMILES	S1P4 ag	KCC2 mod	S1P4 antag	ROMK mod	S1P3 antag	RAM inhibit	S1P4 antag conf	S1P1 antagonist
CCCOc1nc2ccccc2cc1/C=C/C(=O)O	1.3	-0.505	-0.4	0.444	0.9	-0.3	·	·
CCCn1nnc(NC(=O)c2ccc3ccccc3c2)n1	-1.9	-0.019	-6.5	0.973	8.1	1.1	·	·
Cc1ccc(NC(=O)CN(C)C2CCCCC2)cc1Br	-0.4	-0.044	31.6*	-1.05	15.7	0.0	18.9	39.2
Cc1nc(NC(=S)NC(=O)c2cncc(Br)c2)ccc1Br	-0.8	·	-2.4	·	-2.1	1.4	·	·
CC(C)C(=O)c1cn(CC(=O)NCc2ccco2)c2ccccc12	-3.2	-2.08	-22.7	0.294	·	1.2	·	·
Cn1c(=O)[nH]c(=O)c2c1nc(SCCO)n2CC(O)COc1ccccc1 (stereo not given)	0.7	·	-26.1	0.586	12.9	-0.1	·	·
CCNc1nc(NC(C)(C)C)nc(N2CCCCC2)n1	-0.5	-0.442	43.6*	-1.02	-13.4	0.0	92.0*	21.1
CCCCNC(=S)N(C)/N=C/c1ccc(OCC(=O)Nc2c(C)cc(C)cc2C)c(OC)c1	0.9	-0.499	-22.2	1.58	-9.6	0.9	·	·
COC(=O)N/N=C\C=C\c1ccc2c(c1)OCO2	-0.5	0.00692	55.2*	-0.0162	·	1.1	-19.5	-14.3
COc1ccc(NC(=O)/C(Cl)=C(/Cl)S(=O)(=O)Cc2ccccc2)cn1	4.2	·	66.5*	·	·	-0.3	118.9*	61.5*
COc1ccc(Nc2nc(Nc3ccc(OC)cc3)nc(SC3=NCCS3)n2)cc1	-2.2	-0.398	29.1*	0.0774	·	2.3	46.6*	21.0
CCS(=O)(=O)N1CCC(C(=O)NCCCN2CCCC2)CC1	-1.3	·	32.3*	-0.0948	12.6	0.9	12.3	14.8
N#C/C(=C\c1ccccc1[N+](=O)[O-])C(=O)Nc1ccc(S(N)(=O)=O)cc1	1.6	1.62	-11.4	·	-6.7	·	·	·
COC(=O)c1cc(NC(=O)C2CCCN(S(=O)(=O)c3c(C)n[nH]c3C)C2)cc(C(=O)OC)c1 (stereo not given)	-0.5	-1.07	-14.4	0.902	-1.1	5.3	·	·
COC(=O)c1ccc(Cn2nc([N+](=O)[O-])c(Br)c2C)cc1	-1.4	-0.167	3.7	·	6.8	·	·	·
CCOC(=O)c1c(NC(=O)OC)sc(C(=O)N(C)C)c1C	2.5	1.64	44.2*	0.899	·	-1.2	-0.5	-2.8
O=C(Nc1cccc(NC(=O)c2cccs2)c1)c1ccc([N+](=O)[O-])o1	-1.6	0.288	55.6*	·	11.9	·	65.7*	62.0*
COc1ccc(CCn2cnc(=O)c(C#N)c2C)cc1OC	3.4	-0.164	-9.0	-0.127	4.4	1.2	·	·
Cc1ccc(OCC(=O)Nc2ccc(C)c(S(=O)(=O)N3CCCCC3)c2)c([N+](=O)[O-])n1	2.4	-1.15	-5.9	·	-11.8	0.9	·	·
S=c1[nH]nc(-c2ccncc2)n1CC1CCCO1 (stereo not given)	-0.1	0.277	-9.4	·	6.1	1.5	·	·
COc1cccc(/C=C/C(=O)OCC(=O)Nc2ccc(N3CCOCC3)cc2)c1OC	1.6	0.211	-10.3	-0.39	-3.1	4.9	·	·
O=C(CSc1nc2ncccc2[nH]1)c1ccc2c(c1)OCO2	-0.8	0.787	20.7	-0.413	-6.4	·	·	·
O=C(/C=C/c1cccc([N+](=O)[O-])c1)NCc1ccc2c(c1)OCO2	0.2	0.0345	-3.4	1.15	-12.0	0.1	·	·
O=S(=O)(c1ccc(Cl)cc1)c1snnc1-c1ccccc1	-2.1	-0.0551	35.8*	0.00331	·	1.5	72.3*	8.3
CN(C)/N=C/C=C1\CCC/C(=C\c2ccc(F)c(F)c2)C1=O	0.5	·	29.2*	-2.2	-3.0	4.8	33.5*	41.9*
CCOC(=O)C1C(=O)OC(C)(C)C1C(CC)C(=O)c1c(C)cc(C)cc1C (stereo not given)	1.8	-1.1	-5.1	·	3.0	·	·	·
COc1ccccc1/C=C/C=N/n1c(-c2ccc(C)cc2)n[nH]c1=S	-3.6	3.26	-6.8	·	7.6	2.3	·	·
CCCc1cnc(NCCNCC(O)COc2ccc(Cl)c(Cl)c2)nc1 (stereo not given)	-1.3	0.27	30.9*	·	9.2	·	25.1	63.9*
CCC(C)[C@@H](NC(=O)OC(C)(C)C)c1nnc(S(=O)(=O)Cc2cccc(C)c2)o1 (stereo not given in full)	-4.4	·	76.4*	0.451	-9.1	6.1	108.9*	31.2
